# Measured values: PubChem BioAssay (NCI)
# About 79,000 compounds went through this panel and 15% of them were active in at least one assay; those are over-represented in the sample as a whole. The source made the active and inactive calls. Rule as the data show it: active = growth inhibition above about 70%; inactive = the rest.
# Assay: NCI Yeast Anticancer Drug Screen. Data for the sgs1 mgt1 strain (AID 161);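 also: 0% = growth of cultures given vehicle only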
# Conditions: S. cerevisiae sgs1 mgt1 strain, at 5.0 µM (retest, dose inferred, filed as 0.5), stronger effect = higher value
# Method in brief: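 Genetically altered yeast, compound exposure, growth inhibition relative to vehicle.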
row,Structure (SMILES),growth inhibition
1,O=Nc1c(O)ccc2ccccc12.[Fe].[Na+],8% (inactive)
2,CC(C)Cc1ncc(CC(C)C)n(O)c1=O,41% (inactive)
3,COc1ccc2c(c1)CCc1c-2ccc(C)c1CCC(=O)O,19% (inactive)
4,COc1ccc(/C=C(\C#N)c2ccccc2)cc1OC,1% (inactive)
5,CCC(=O)OCC(=O)c1ccc(-c2ccccc2)cc1,-2% (inactive)
6,C=C1CC(c2ccc(OCCCN3C(=O)c4ccccc4C3=O)c(OC)c2)OC1=O (stereo not given),1% (inactive)
7,N[C@H](C(=O)O)[C@@H]1CC(Cl)=NO1,59% (inactive)
8,Cc1ccc2c(c1)[n+]([O-])c(N)c(C#N)[n+]2[O-],-16% (inactive)
9,Cc1cc(O)c2c(c1)C(=O)c1c(c(O)cc(O)c1-c1c(O)cc(O)c3c1C(=O)c1cc(C)cc(O)c1C3=O)C2=O,8% (inactive)
10,CC(=O)c1csc2c1C(=O)c1scc(C(C)=O)c1C2=O,24% (inactive)
11,CCC(CCCN(CC)CCc1ccccc1)OC(=O)c1cc(OC)c(OC)c(OC)c1 (stereo not given),-1% (inactive)
12,COC(CCC[N+](C)(C)C)CC[N+](C)(C)C (stereo not given),-7% (inactive)
13,CCC(=O)c1ccc2ccc3ccccc3c2c1,4% (inactive)
14,CN(C)c1nc(N(C)C)oc(=[N+](C)C)n1,0% (inactive)
15,COc1ccc(Cc2ccc(N)cc2)cc1,-68% (inactive)
16,CN(C)CC(CN(C)C)C(=O)c1ccc(Oc2ccccc2)cc1,85% (active)
17,C1C2OC2C2C1C1CC2C2OC12 (stereo not given),-3% (inactive)
18,Nc1ccc2c(c1)[nH]c(=O)c1cccc(Cl)c12,-39% (inactive)
19,COc1cccc(C2c3cc4c(cc3OC(Nc3ccccc3)C2C)OCO4)c1O (stereo not given),1% (inactive)
20,Cc1cc(SC#N)cc(C)c1O,-1% (inactive)

row,Structure (SMILES),growth inhibition
1,CCN(CC)CCCNc1ncc(C)c2c1c1ccc3c(O)cccc3c1n2C,21% (inactive)
2,O=C1c2ccccc2C(O)(C#Cc2ccccc2)c2cnccc21 (stereo not given),-1% (inactive)
3,CC(=O)Nc1nnc(C)s1,-2% (inactive)
4,CC1CN(CC(O)c2ccc(Br)cc2)CC(C)O1 (stereo not given),8% (inactive)
5,O=C(C=P(c1ccccc1)(c1ccccc1)c1ccccc1)CC(=S)CC(=O)C=P(c1ccccc1)(c1ccccc1)c1ccccc1,24% (inactive)
6,CN(C)CCC(/C=C/c1ccccc1)=N\Nc1ccc(Cl)cc1Cl,47% (inactive)
7,Oc1c(Cl)cc(Br)cc1Cl,11% (inactive)
8,Cc1ccc2c(ccc(CC(=S)[S-])[n+]2C)c1,11% (inactive)
9,Cc1ccc2c(c1)C(=O)N(CC[P+](c1ccccc1)(c1ccccc1)c1ccccc1)C2=O,74% (active)
10,Nc1ncnc2c1c(-c1ccccc1)cn2-c1ccc(Cl)cc1,16% (inactive)
11,Nc1nnc(-c2cc([N+](=O)[O-])cc([N+](=O)[O-])c2)o1,-1% (inactive)
12,COc1cc2c(cc1OC)C(Cl)C(c1ccc(F)cc1)=C2Cl (stereo not given),-4% (inactive)
13,COc1ccc(C2Oc3c(cccc3OC)C=C2[N+](=O)[O-])cc1 (stereo not given),40% (inactive)
14,O=C(O)c1cc2cc3ccccc3cc2cc1O,3% (inactive)
15,Oc1ccc2ccc3ccccc3c2c1,5% (inactive)
16,COC(=O)c1ccc(OC)cc1,-1% (inactive)
17,Clc1ccc2c(NCCCCCCNc3ccnc4cc(Cl)ccc34)ccnc2c1,-10% (inactive)
18,COc1ccc(C2C3=C(CCC(CN(C)C)C3=O)OC3=C2C(=O)C(CN(C)C)CC3)cc1 (stereo not given),-20% (inactive)
19,CC(C)CC(NC(=O)COc1c(Cl)cc(Cl)c(Cl)c1Cl)C(=O)O (stereo not given),-1% (inactive)
20,Cc1nc2c(=O)[nH]c3ccc(Cl)cc3c2o1,9% (inactive)

# Same assay, conditions: S. cerevisiae sgs1 mgt1 strain, at 50.0 µM (retest, dose inferred, filed as 5.0), stronger effect = higher value
row,Structure (SMILES),growth inhibition
1,O=Nc1c(O)ccc2ccccc12.[Fe].[Na+],98% (active)
2,CC(C)Cc1ncc(CC(C)C)n(O)c1=O,97% (active)
3,COc1ccc2c(c1)CCc1c-2ccc(C)c1CCC(=O)O,99% (active)
4,COc1ccc(/C=C(\C#N)c2ccccc2)cc1OC,53% (inactive)
5,CCC(=O)OCC(=O)c1ccc(-c2ccccc2)cc1,18% (inactive)
6,C=C1CC(c2ccc(OCCCN3C(=O)c4ccccc4C3=O)c(OC)c2)OC1=O (stereo not given),89% (active)
7,N[C@H](C(=O)O)[C@@H]1CC(Cl)=NO1,96% (active)
8,Cc1ccc2c(c1)[n+]([O-])c(N)c(C#N)[n+]2[O-],97% (active)
9,Cc1cc(O)c2c(c1)C(=O)c1c(c(O)cc(O)c1-c1c(O)cc(O)c3c1C(=O)c1cc(C)cc(O)c1C3=O)C2=O,64% (inactive)
10,CC(=O)c1csc2c1C(=O)c1scc(C(C)=O)c1C2=O,43% (inactive)
11,CCC(CCCN(CC)CCc1ccccc1)OC(=O)c1cc(OC)c(OC)c(OC)c1 (stereo not given),30% (inactive)
12,COC(CCC[N+](C)(C)C)CC[N+](C)(C)C (stereo not given),78% (active)
13,CCC(=O)c1ccc2ccc3ccccc3c2c1,72% (active)
14,CN(C)c1nc(N(C)C)oc(=[N+](C)C)n1,-9% (inactive)
15,COc1ccc(Cc2ccc(N)cc2)cc1,85% (active)
16,CN(C)CC(CN(C)C)C(=O)c1ccc(Oc2ccccc2)cc1,99% (active)
17,C1C2OC2C2C1C1CC2C2OC12 (stereo not given),-15% (inactive)
18,Nc1ccc2c(c1)[nH]c(=O)c1cccc(Cl)c12,80% (active)
19,COc1cccc(C2c3cc4c(cc3OC(Nc3ccccc3)C2C)OCO4)c1O (stereo not given),97% (active)
20,Cc1cc(SC#N)cc(C)c1O,45% (inactive)

row,Structure (SMILES),growth inhibition
1,CCN(CC)CCCNc1ncc(C)c2c1c1ccc3c(O)cccc3c1n2C,40% (inactive)
2,O=C1c2ccccc2C(O)(C#Cc2ccccc2)c2cnccc21 (stereo not given),97% (active)
3,CC(=O)Nc1nnc(C)s1,-5% (inactive)
4,CC1CN(CC(O)c2ccc(Br)cc2)CC(C)O1 (stereo not given),56% (inactive)
5,O=C(C=P(c1ccccc1)(c1ccccc1)c1ccccc1)CC(=S)CC(=O)C=P(c1ccccc1)(c1ccccc1)c1ccccc1,85% (active)
6,CN(C)CCC(/C=C/c1ccccc1)=N\Nc1ccc(Cl)cc1Cl,91% (active)
7,Oc1c(Cl)cc(Br)cc1Cl,93% (active)
8,Cc1ccc2c(ccc(CC(=S)[S-])[n+]2C)c1,46% (inactive)
9,Cc1ccc2c(c1)C(=O)N(CC[P+](c1ccccc1)(c1ccccc1)c1ccccc1)C2=O,91% (active)
10,Nc1ncnc2c1c(-c1ccccc1)cn2-c1ccc(Cl)cc1,61% (inactive)
11,Nc1nnc(-c2cc([N+](=O)[O-])cc([N+](=O)[O-])c2)o1,14% (inactive)
12,COc1cc2c(cc1OC)C(Cl)C(c1ccc(F)cc1)=C2Cl (stereo not given),-3% (inactive)
13,COc1ccc(C2Oc3c(cccc3OC)C=C2[N+](=O)[O-])cc1 (stereo not given),96% (active)
14,O=C(O)c1cc2cc3ccccc3cc2cc1O,36% (inactive)
15,Oc1ccc2ccc3ccccc3c2c1,99% (active)
16,COC(=O)c1ccc(OC)cc1,-4% (inactive)
17,Clc1ccc2c(NCCCCCCNc3ccnc4cc(Cl)ccc34)ccnc2c1,95% (active)
18,COc1ccc(C2C3=C(CCC(CN(C)C)C3=O)OC3=C2C(=O)C(CN(C)C)CC3)cc1 (stereo not given),-5% (inactive)
19,CC(C)CC(NC(=O)COc1c(Cl)cc(Cl)c(Cl)c1Cl)C(=O)O (stereo not given),12% (inactive)
20,Cc1nc2c(=O)[nH]c3ccc(Cl)cc3c2o1,90% (active)
